# Screens deposited in PubChem by National Center for Advancing Translational Sciences (NCATS).
# DT40 TDP1 no CPT – qHTS for Inhibitors of human tyrosyl-DNA phosphodiesterase 1 (TDP1): qHTS in cells in absence of CPT | actives 15% (n = 420,000) | Potency, µM (series often up to 46.2 µM), inactives show top-dose activity change, negative = growth inhibition, actives largely listed as inhibitors | DT40 Tdp1-/- hTDP1 cells, no CPT, ATP luminescence, 48 h; further: potency means the concentration at half of the fitted maximal effect; on the % scale 0 is the no-effect control and ±100 the full control effect; nearly all actives have a fitted effect of over 55% in size
#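 DT40 Tdp1-/-;hTDP1 cells, no CPT (DMSO vehicle only), 400 cells/well; compounds pin-transferred; ≥48 hr, 37 °C; CellTiter-Glo 30 min RT dark, luminescence read.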
# TDP1 block – qHTS Assay for Inhibitors of Tyrosyl-DNA Phosphodiesterase (TDP1); Tyrosyl-DNA phosphodiesterase 1 (Homo sapiens), Q9NUW8; recombinant TDP1, AlphaScreen DNA substrate cleavage; Potency, µM (series often up to 130 µM), without a hit: at the highest dose activity change, negative = inhibition, actives largely listed as inhibitors; actives 0.28% (n = 350,000); further: potency means the concentration at half of the fitted maximal effect; on the % scale 0 is the no-effect control and ±100 the full control effect; nearly all actives have a fitted effect of over 40% in size
# Target sequence (Q9NUW8 whole entry, looked up): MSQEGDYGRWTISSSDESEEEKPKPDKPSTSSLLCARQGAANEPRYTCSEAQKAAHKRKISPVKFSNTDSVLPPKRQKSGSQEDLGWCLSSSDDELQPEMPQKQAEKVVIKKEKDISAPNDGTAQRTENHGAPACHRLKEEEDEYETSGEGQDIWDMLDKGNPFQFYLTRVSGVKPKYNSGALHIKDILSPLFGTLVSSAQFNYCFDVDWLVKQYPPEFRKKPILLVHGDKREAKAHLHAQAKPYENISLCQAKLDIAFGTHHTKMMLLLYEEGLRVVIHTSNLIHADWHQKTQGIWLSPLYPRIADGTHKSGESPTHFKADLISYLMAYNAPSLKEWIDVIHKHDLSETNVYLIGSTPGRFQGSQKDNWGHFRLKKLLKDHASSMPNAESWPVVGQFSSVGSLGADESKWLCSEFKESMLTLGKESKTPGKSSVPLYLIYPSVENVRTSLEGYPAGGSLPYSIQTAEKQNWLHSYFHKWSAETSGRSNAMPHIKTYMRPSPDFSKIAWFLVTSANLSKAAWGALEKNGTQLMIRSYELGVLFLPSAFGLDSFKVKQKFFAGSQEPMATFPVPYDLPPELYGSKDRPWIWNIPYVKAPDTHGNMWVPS
#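 AlphaScreen read-out: signal falls as enzyme removes the 3' tyrosine-FITC from a 5'-biotinylated DNA oligo (15 nM, 5 min, RT). Enzyme was E. coli-made recombinant Tdp1 at 1 nM, exposed to compound for 15 min beforehand; beads 10 ug/ml, 10 min.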
# TGFb inhibitor – qHTS for Inhibitors of TGF-b | HepG2 CAGA-GFP TGF-b/SMAD3 reporter, GFP fluorescence, 18 h; TGF-beta stimulated, 500 pg/mL final | Potency, µM (top dose mostly 46.1 µM), without a hit: at the highest dose activity, negative = inhibition, most hits filed as inhibitors | actives 1.2% (n = 410,000); further: potency means the concentration at half of the fitted maximal effect; on the % scale 0 is the no-effect control and ±100 the full control effect; nearly all actives have a fitted effect of over 65% in size
#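 Read-out: total well GFP (ex488/em500-530) summed from mean per-cell fluorescence. Cells: HEPG2 CAGA-GFP, 1% FBS DMEM, 18 h at 37 degrees C with 500 pg/mL final TGF-beta. Unstimulated wells served as the full-inhibition control; stimulated DMSO wells = 0%.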
# HepG2 tox – qHTS for Inhibitors of TGF-b: Cytotox Counterscreen; actives 0.76% (n = 410,000); HepG2 CAGA-GFP viability, ATP luminescence, 18 h; AID 588856, 2011; Potency, µM (highest dose often 46.1 µM), for inactives: top-dose activity change, negative = cytotoxicity, usual class: cytotoxic; further: potency means the concentration at half of the fitted maximal effect
#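 HepG2 CAGA-GFP cells (1000/well, DMEM with 1% FBS) received compound, then TGF-beta at 500 pg/mL final, and were incubated 18 hours at 37 degrees C. Viability was read by CellTiter-Glo luminescence. Media-only wells were set as complete cell-killing and DMSO as no toxicity.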
# IL1B secr inh – qHTS for Inhibitors of Inflammasome Signaling: IL-1-beta AlphaLISA Primary Screen. activity change, % at 57.5 µM. actives 4.7% (n = 360,000). THP-1 LPS/ATP IL-1B secretion, AlphaLISA, 16 h; active compounds read low; in the data active means activity change below about -50%; inconclusive means mostly about -30% to -49%; further: on the % scale 0 is the no-effect control and ±100 the full control effect
#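 THP-1 cells pretreated 1 hr with compounds (up to 57.5 uM final), then stimulated with LPS (250 ng/mL final) plus ATP (1.25 mM final); secreted IL-1B measured by AlphaLISA after 16 hr, decreased signal indicating inhibition.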
# TDP1 cell CPT – qHTS for Inhibitors of human tyrosyl-DNA phosphodiesterase 1 (TDP1): qHTS in cells in presence of CPT; chicken DT40 Tdp1-/-;hTDP1 cells + 20 nM CPT, ATP luminescence, 48 h; Potency, µM (titrated, usually from 46.2 µM), for inactives: at the top dose activity change, negative = growth inhibition, usual class: inhibitors; actives 12% (n = 420,000); AID 686979, 2013; further: potency means the concentration at half of the fitted maximal effect; on the % scale 0 is the no-effect control and ±100 the full control effect; nearly all actives have a fitted effect of over 55% in size
#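 Cell growth measured by CellTiter-Glo luminescence after a minimum 48 h, 37 C compound exposure with 20 nM CPT in Tdp1-knockout DT40 cells stably expressing hTDP1, seeded 400/well; qHTS titration format.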
# The depositor's hits bear a star; i = inactive; ? = inconclusive; nt = not tested or not shown; [ ] = another dose, or the depositor's remark. An excerpt weighted towards active compounds, which were near 18% of everything screened. Unless noted, the call rests on the fitted dose curve; in most records, active means well fitted curve in the direction sought with a large enough effect; inconclusive means small, poorly fitted or top-dose-only effect, or another doubt; inactive means no such curve, though single readings can be large; an effect the other way counts as inactive or inconclusive.
SMILES,DT40 TDP1 no CPT,TDP1 block,TGFb inhibitor,HepG2 tox,IL1B secr inh,TDP1 cell CPT
CC[N+](CC)(CC)CCOc1cccc(OCC[N+](CC)(CC)CC)c1OCC[N+](CC)(CC)CC,-10%,6%[56.1 µM],19%,-2%,75,16%
Cc1cccc(C)c1Nc1ncnc(N)c1[N+](=O)[O-],-15%,-1%,2%,8%,32,0%
CCN1C(=O)/C(=C2/Sc3ccc(OC)cc3N2C)SC1=Nc1cccc(O)c1,16µM*,6%,-11%,-51%,-3,5.8µM*
CC(C)c1cccc(NC(=O)COC(=O)c2ccccc2OCc2cccc(Br)c2)c1,16µM*,nt,-22%,-25%,nt,?
O=C(CCc1ccccc1)N=C1SC2CS(=O)(=O)CC2N1Cc1ccc(F)cc1 (centres undefined),-14%,3%,-1%,5%,-6,?
COc1ccc(N=C2NC(=O)/C(=C\c3ccco3)S2)cc1,?,0%,-8%,-15%,3,-12%
CC(C)(C)c1ccc(S(=O)(=O)Nc2ccc(Cc3ccncc3)cc2)cc1,16µM*,11%,?,-33%,?,?
C=C1CCN(C(C)C(=O)OCc2cccc(C)c2)S(=O)(=O)c2ccccc21 (centres undefined),nt,-12%,-22%,-8%,nt,nt
COC(=O)[C@H](C)NC(=O)C/C=C\[C@@H](C)[C@H]1C=C[C@H](O)[C@@H](CO)O1,nt,8%[21 µM],nt,nt,nt,nt
COc1ccc(/C=C/c2c(-c3ccc(OC)cc3)oc(=O)c3cc(OC)c(OC)cc23)cc1,?,3%,6%,0%,25,?
COc1ccc(Nc2ncc(C(=O)N3CCC(C(N)=O)CC3)c3ccccc23)cc1,-1%,-1%,-1%,9%,-4,0%
CC(C)c1cccc2c([Si](C)(C)C)c3c(nc12)-c1cccc(=O)n1C3,nt,-1%,nt,nt,nt,nt
CCN(CC(=O)Nc1cccc(F)c1)CC(=O)Nc1ccc2c(c1)OCCO2,-10%,nt,-14%,-19%,-7,-7%
COc1cccc2sc3ccc(C#Cc4ccc(N)cc4)cc3c(=O)c12,?,nt,4%,-21%,-25,16µM*
CCOC(=O)C1(Cc2ccc(Cl)cc2)CCN(C(C)Cc2ccc(O)c(OC)c2)CC1 (centres undefined),3.3µM*,nt,?,-43%,-51*,9.2µM*
CN1CCN(C(=S)c2cn(Cc3ccccc3F)c3ccccc23)CC1,?,8%,-20%,-30%,10,?
COC(=O)c1ccccc1NC(=O)C1CC(=O)N(c2ccc(C)cc2)C1 (centres undefined),-18%,2%,0%,-17%,5,-11%
C=CCN1C(=O)CS/C1=N\N=C\c1cccc([N+](=O)[O-])c1,-3%,-1%,-14%,22%,0,18%
COC(=O)[C@@]12C[C@@H](CC(=O)NCC34CC5CC(CC(C5)C3)C4)C(=O)N(CCc3ccc(OC)c(OC)c3)C1=CCC(C)(C)C2,15µM*,nt,nt,nt,-98*,16µM*
CC(=O)c1ccc(OCc2cc(C(=O)N3CC[C@@H]4CCCC[C@H]4C3)no2)cc1,16µM*,-2%,-7%,-38%,-81*,?
CCCCN(C)CCNC(=O)c1cc2c(-c3cccc(OC)c3)nn(C)c2s1,21µM*,nt,2%,-32%,-87*,?
CN1CCN(C2OC(=O)c3ccccc32)CC1 (centres undefined),-4%,1%,-4%,-1%,-3,-17%
CC(C)CC(=O)N1CCC(N(CCc2ccccc2)Cc2ccccc2)CC1,?,6%,?,-18%,6,?
O=c1cc(CN2CCN(C/C=C/c3ccccc3)CC2)c2cc(O)ccc2o1,?,1%,-4%,-32%,-54*,?
Cc1cc(C(=O)CSc2nnc(-c3ccco3)o2)c(C)n1-c1ccc2c(c1)OCCO2,21µM*,6%,-2%,-1%,15,?
SMILES,DT40 TDP1 no CPT,TDP1 block,TGFb inhibitor,HepG2 tox,IL1B secr inh,TDP1 cell CPT
Cc1ccc(C(=O)c2oc3ccccc3c2NC(=O)c2cc(=O)c3cc(C)ccc3o2)cc1,-10%,7%,8%,13%,nt,-10%
Clc1ccc(COn2c(-c3ccccc3)nc3ccccc32)cc1,23µM*,-5%,14%,-12%,?,?
COc1cc(NC(=O)CSc2nc(-c3ccco3)cc(C(F)(F)F)n2)cc(OC)c1OC,5.2µM*,5%,?,2%,nt,3.7µM*
CCOC(=O)c1ccc(Nc2c(-c3ccc(OC)cc3)nc3nc[nH]n23)cc1,23µM*,6%,-20%,-36%,nt,21µM*
COc1ccc(S(=O)(=O)Nc2ccc(CC#N)cc2)cc1,-13%,-5%,-3%,0%,16,-16%
Cc1cc(CN2CCCC(N3CCc4ccccc4C3)C2)cc(C)c1O (centres undefined),?,nt,8%,-10%,-9,13µM*
CCn1c(SCC(=O)c2ccccc2)nc2sc3c(c2c1=O)CCN(C)C3,21µM*,8%,15%,-2%,-3,23µM*
